According to PubChem BioAssay (NCI):
About 79,000 compounds went through this panel and 15% of them were active in at least one assay; those are over-represented in the sample as a whole. Active and inactive are the calls of the source. Cut-off read from the data, not from the text of the source: active = growth inhibition above about 70%; inactive = the rest.

Legend:
[1] = NCI Yeast Anticancer Drug Screen. Data for the rad52 strain (AID 147);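 note: 0% = growth of vehicle-treated control cultures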; settings: S. cerevisiae rad52 mutant growth inhibition, active compounds read high
Method in brief: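 Compounds are applied to a genetically defined yeast strain lacking normal DNA damage repair, and inhibition of growth is expressed relative to cultures given vehicle only.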

[2] = NCI Yeast Anticancer Drug Screen. Data for the wt1 strain (AID 149);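 note: 0% = growth of vehicle-treated wt1 cultures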; settings: S. cerevisiae wt1 strain (SPY 50644) growth inhibition, active compounds read high
Method in brief: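 Measured: growth of wt1 yeast under compound versus vehicle treatment, reported as inhibition.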

[3] = NCI Yeast Anticancer Drug Screen. Data for the rad50EPP+ strain (AID 151);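 note: 0% = growth of vehicle-treated control cultures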; settings: S. cerevisiae rad50 mutant strain, active compounds read high
Method in brief: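 Compounds were applied to the rad50EPP+ yeast strain, which bears a defined DNA repair alteration, and growth inhibition was determined relative to vehicle-treated cultures.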

[4] = NCI Yeast Anticancer Drug Screen. Data for the rad50 strain (AID 155);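 note: 0% = growth of vehicle-only cultures of the same strain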; settings: S. cerevisiae rad50 strain growth inhibition, active compounds read high
Method in brief: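 Growth of the mutant yeast was measured after compound exposure and referenced to vehicle-treated cultures.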

[5] = NCI Yeast Anticancer Drug Screen. Data for the mec2-1 strain (AID 157); settings: S. cerevisiae mec2-1 strain, active compounds read high
Method in brief: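 Strain: mec2-1 (DNA repair/cell cycle alteration). Compound exposure, then growth measured; inhibition expressed relative to vehicle.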

[6] = NCI Yeast Anticancer Drug Screen. Data for the rad14 strain (AID 159);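 note: 0% = growth of vehicle-treated control cultures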; settings: S. cerevisiae rad14 strain growth inhibition, active compounds read high
Method in brief: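 Here, inhibition of yeast growth was measured after compound exposure, using a strain with a genetic defect in DNA damage repair and vehicle-treated cultures as the reference.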

[7] = NCI Yeast Anticancer Drug Screen. Data for the sgs1 mgt1 strain (AID 161);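 note: 0% = growth of cultures given vehicle only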; settings: S. cerevisiae sgs1 mgt1 strain, active compounds read high
Method in brief: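 Test agents were incubated with a DNA-repair-mutant yeast strain. Growth was then read and compared against vehicle-treated controls.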

[8] = NCI Yeast Anticancer Drug Screen. Data for the CLN2oe strain (AID 163);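 note: 0% = growth of vehicle-only control cultures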; settings: S. cerevisiae CLN2oe strain, active compounds read high
Method in brief: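 Growth of a genetically modified yeast strain is measured after compound exposure and compared with cultures given vehicle alone.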

[9] = NCI Yeast Anticancer Drug Screen. Data for the cln2 rad14 strain (AID 165);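 note: 0% = growth equal to vehicle treated cultures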; settings: S. cerevisiae cln2 rad14 strain, active compounds read high
Method in brief: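 Compounds are applied to the cln2 rad14 yeast strain, and growth is then compared with that of vehicle-treated cultures to give inhibition.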

[10] = NCI Yeast Anticancer Drug Screen. Data for the bub3 strain (AID 167); settings: S. cerevisiae bub3 mutant strain, active compounds read high
Method in brief: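 Whole-cell yeast assay. The mutant strain was incubated with compounds, and growth inhibition was determined by comparison with vehicle-treated cells.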

[11] = NCI Yeast Anticancer Drug Screen. Data for the wt2 strain (AID 169);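 note: 0% = growth of vehicle-treated yeast cultures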; settings: S. cerevisiae wt2 strain growth inhibition, active compounds read high
Method in brief: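 This strain belongs to a panel of yeast strains with defined genetic alterations in DNA damage repair or cell cycle control. Compounds are applied, and growth inhibition is measured against vehicle-treated cultures.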

[12] = NCI Yeast Anticancer Drug Screen. Data for the mlh1 strain (AID 171);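 note: 0% = growth of vehicle-treated control cultures of the same strain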; settings: S. cerevisiae mlh1 strain growth inhibition, active compounds read high
Method in brief: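 Growth of the mutant yeast strain after compound exposure, expressed as inhibition relative to vehicle-only controls.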

[13] = NCI Yeast Anticancer Drug Screen. Data for the sgs1 strain (AID 173);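 note: 0% = growth of vehicle-only control cultures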; settings: S. cerevisiae sgs1 mutant, active compounds read high
Method in brief: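 Growth of a yeast strain bearing a defined genetic alteration is measured after compound treatment. Inhibition is expressed relative to vehicle-only controls.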

[14] = NCI Yeast Anticancer Drug Screen. Data for the mlh1 rad18 strain (AID 175); settings: S. cerevisiae mlh1 rad18 strain growth inhibition, active compounds read high
Method in brief: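 Read-out is yeast growth inhibition, calculated against vehicle-only controls. The compound was applied to a strain engineered with DNA damage repair alterations.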

[15] = NCI Yeast Anticancer Drug Screen. Data for the rad18 strain (AID 177); settings: S. cerevisiae rad18 mutant growth inhibition, active compounds read high
Method in brief: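 Growth of the mutant yeast strain after compound exposure, normalised to vehicle-only cultures.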

[16] = NCI Yeast Anticancer Drug Screen. Data for the mgt1 strain (AID 153); settings: S. cerevisiae mgt1 mutant growth inhibition, active compounds read high
Method in brief: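 Strain: mgt1 yeast, one of a set carrying defined DNA damage repair or cell cycle control alterations. Compound-treated growth compared with vehicle.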

[17] = at 5.0 µM (retest, dose inferred, filed as 0.5)
[18] = at 50.0 µM (retest, dose inferred, filed as 5.0)

Measured: growth inhibition

O=C1OC(OC/C(Br)=C(\Br)COC2OC(=O)C(Cl)=C2Cl)C(Cl)=C1Cl (stereo not drawn)
active: [4]; [18] 91% | [4]; at 50.0 µM 98.7% | [5]; [18] 98% | [5]; at 50.0 µM 96.1% | [7]; [18] 99% | [7]; at 50.0 µM 93.1% | [9]; [18] 96% | [10]; [18] 93% | [10]; at 50.0 µM 93.6% | [14]; [18] 96% | [14]; at 50.0 µM 94.3%
inactive: [1]; at 1.2 µM 0% | [1]; at 3.7 µM 2% | [1]; at 11.0 µM 3% | [1]; at 33.0 µM 5% | [1]; at 100.0 µM 15% | [2]; at 1.2 µM 0% | [2]; at 3.7 µM 0% | [2]; at 11.0 µM 2% | [2]; at 33.0 µM 8% | [2]; at 100.0 µM 18% | [3]; at 1.2 µM -1% | [3]; at 3.7 µM 1% | [3]; at 11.0 µM 3% | [3]; at 33.0 µM 6% | [3]; at 100.0 µM 16% | [4]; at 1.2 µM 0% | [4]; at 3.7 µM 1% | [4]; [17] 37% | [4]; at 11.0 µM 0% | [4]; at 33.0 µM 7% | [4]; at 100.0 µM 15% | [5]; at 1.2 µM -2% | [5]; at 3.7 µM 2% | [5]; [17] 20% | [5]; at 11.0 µM 5% | [5]; at 33.0 µM 13% | [5]; at 100.0 µM 26% | [6]; at 1.2 µM 1% | [6]; at 3.7 µM 2% | [6]; at 11.0 µM 4% | [6]; at 33.0 µM 9% | [6]; at 100.0 µM 16% | [7]; [17] 39% | [8]; at 1.2 µM -2% | [8]; at 3.7 µM -1% | [8]; at 11.0 µM 2% | [8]; at 33.0 µM 9% | [8]; at 100.0 µM 14% | [9]; [17] 17% | [9]; at 50.0 µM 57.6% | [10]; at 1.2 µM 0% | [10]; at 3.7 µM -2% | [10]; [17] 13% | [10]; at 11.0 µM -4% | [10]; at 33.0 µM 1% | [10]; at 100.0 µM 16% | [11]; at 1.2 µM -1% | [11]; at 3.7 µM -2% | [11]; at 11.0 µM 0% | [11]; at 33.0 µM 3% | [11]; at 100.0 µM 10% | [12]; at 1.2 µM -1% | [12]; at 3.7 µM 0% | [12]; at 11.0 µM 2% | [12]; at 33.0 µM 4% | [12]; at 100.0 µM 12% | [13]; at 1.2 µM -1% | [13]; at 3.7 µM 0% | [13]; at 11.0 µM 0% | [13]; at 33.0 µM 6% | [13]; at 100.0 µM 20% | [14]; [17] 53% | [15]; at 1.2 µM 1% | [15]; at 3.7 µM 3% | [15]; at 11.0 µM 9% | [15]; at 33.0 µM 24% | [15]; at 100.0 µM 60%

CC(C)CN(CC(C)C)C(=O)c1ccc(Cl)c(Cl)c1
active: [1]; at 33.0 µM 82% | [1]; at 100.0 µM 98% | [2]; at 100.0 µM 98% | [16]; at 100.0 µM 98% | [5]; at 33.0 µM 82% | [5]; [18] 76% | [5]; at 50.0 µM 98% | [5]; at 100.0 µM 99% | [6]; at 100.0 µM 99% | [7]; [18] 83% | [7]; at 50.0 µM 95.8% | [8]; at 100.0 µM 99% | [9]; at 50.0 µM 93.2% | [10]; at 50.0 µM 83% | [10]; at 100.0 µM 99% | [12]; at 100.0 µM 98% | [13]; at 100.0 µM 99% | [14]; [18] 96% | [14]; at 50.0 µM 97.5% | [15]; at 100.0 µM 99%
inactive: [1]; at 1.2 µM -4% | [1]; at 3.7 µM 0% | [1]; at 11.0 µM 6% | [2]; at 1.2 µM -3% | [2]; at 3.7 µM -3% | [2]; at 11.0 µM -3% | [2]; at 33.0 µM 63% | [3]; at 1.2 µM -2% | [3]; at 3.7 µM 0% | [3]; at 11.0 µM 2% | [3]; at 33.0 µM 6% | [3]; at 100.0 µM 3% | [16]; at 1.2 µM 2% | [16]; at 3.7 µM 2% | [16]; at 11.0 µM 1% | [16]; at 33.0 µM 21% | [5]; at 1.2 µM -1% | [5]; at 3.7 µM 1% | [5]; [17] 6% | [5]; at 11.0 µM 0% | [6]; at 1.2 µM -2% | [6]; at 3.7 µM -1% | [6]; at 11.0 µM 9% | [6]; at 33.0 µM 31% | [7]; [17] -3% | [8]; at 1.2 µM 2% | [8]; at 3.7 µM 9% | [8]; at 11.0 µM 14% | [8]; at 33.0 µM 41% | [9]; [17] -29% | [9]; [18] 50% | [10]; at 1.2 µM 4% | [10]; at 3.7 µM 3% | [10]; [17] -18% | [10]; at 11.0 µM 8% | [10]; at 33.0 µM 25% | [10]; [18] 22% | [12]; at 1.2 µM 0% | [12]; at 3.7 µM 2% | [12]; at 11.0 µM 5% | [12]; at 33.0 µM 39% | [13]; at 1.2 µM 0% | [13]; at 3.7 µM 3% | [13]; at 11.0 µM 5% | [13]; at 33.0 µM 62% | [14]; [17] -17% | [15]; at 1.2 µM 0% | [15]; at 3.7 µM 4% | [15]; at 11.0 µM 5% | [15]; at 33.0 µM 66%
